Where “and” joins values, the source holds several entries; their conditions need not be identical. Identical values can stand only once. Counter-ions that a name gives are not always drawn.
Legend:
Test in all cases: cell viability relative to vehicle control; higher = less cytotoxic
Conditions in all cases: 10 µM
K562 = test system: K562
Procedure, shortened: (§1)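 After removal of identity-inconsistent compounds, the Selleck bioactive, kinase and epigenetic probe libraries were screened on CRISPR-edited mutant clones and isogenic wild-type clones of four leukaemia lines. Plates were 384-well, each well holding 2000 cells in 50 µL medium and receiving a single 10 µM acoustically dispensed dose. CellTiter-Glo luminescence was read 48 h later, after the supernatant was taken off. Genedata Screener was used to express viability as percent of the on-plate vehicle control.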

MARIMO = test system: MARIMO
Procedure, shortened: as §1

MOLM14 = test system: MOLM14
Procedure, shortened: as §1

OCI-AML2 = test system: OCI-AML2
Procedure, shortened: as §1

| Structure (SMILES) | cell viability (K562; SRSF2 genotype: SRSF2 P95H/wt) | cell viability (K562; SRSF2 genotype: SRSF2 wt/wt) [%] | cell viability (MARIMO; SRSF2 genotype: SRSF2 P95H/wt) [%] | cell viability (MARIMO; SRSF2 genotype: SRSF2 wt/wt) [%] | cell viability (MOLM14; SRSF2 genotype: SRSF2 P95H/wt) [%] | cell viability (MOLM14; SRSF2 genotype: SRSF2 wt/wt) [%] | cell viability (OCI-AML2; SRSF2 genotype: P95H/wt) [%] | cell viability (OCI-AML2; SRSF2 genotype: wt/wt) [%] |
| --- | --- | --- | --- | --- | --- | --- | --- | --- |
| CCN1CCCC1CNC(=O)c1cc(S(=O)(=O)CC)c(N)cc1OC (configuration not stated) [Amisulpride] | 104% and 101% | 105 | 102 | 107 | 109 | 108 | 109 | 110 |
| O=C1OC(C(O)CO)C([O-])=C1O.[Na+] (configuration not stated) [Sodium erythorbate] | 104% and 106% | 114 | 106 | 107 | 102 | 110 | 114 | 119 |
| O=c1c2ccccc2oc2ccccc12 [Xanthone (Genicide)] | 102% and 103% | 94.9 | 96.5 | 102 | 105 | 108 | 93.1 | 96.4 |
| Cc1ncc(-c2ccnc(Nc3ccc(S(C)(=O)=O)cc3)n2)n1C(C)C | 45.1% and 45.5% | 32.4 | 10.9 | 5.22 | 1.23 | 0.38 | 0.94 | 15.2 |
| C[C@H](NC(=O)C(=O)Nc1ccccc1C(C)(C)C)C(=O)N[C@@H](CC(=O)O)C(=O)COc1c(F)c(F)cc(F)c1F | 106% and 107% | 108 | 111 | 107 | 90.2 | 101 | 111 | 106 |
| CC12CCC(O)CC1=CCC1C2CCC2(C)C(C(O)CC(O)(C(F)(F)F)C(F)(F)F)CCC12 (configuration not stated) | 86.1% and 93.4% | 98.3 | 97 | 90.3 | 76.7 | 91.8 | 71.3 | 76.3 |
| CC[C@H]1OC(=O)[C@H](C)[C@@H](O[C@H]2C[C@@](C)(OC)[C@@H](O)[C@H](C)O2)[C@H](C)[C@@H](O[C@@H]2O[C@H](C)C[C@H](N(C)C)[C@H]2O)[C@](C)(O)C[C@@H](C)CN(C)[C@H](C)[C@@H](O)[C@]1(C)O [Azithromycin Dihydrate] | 86.8% and 80.4% | 82.7 | 86 | 83.7 | 86.8 | 93.3 | 77.9 | 88 |
| C[C@@H](CC[C@@]1(O)O[C@H]2C[C@H]3[C@@H]4CC[C@@H]5C[C@@H](O[C@@H]6O[C@H](CO)[C@H](O)[C@H](O)[C@H]6O[C@@H]6O[C@H](CO)[C@@H](O)[C@H](O)[C@H]6O)CC[C@]5(C)[C@H]4CC[C@]3(C)[C@H]2[C@@H]1C)CO[C@@H]1O[C@H](CO)[C@@H](O)[C@H](O)[C@H]1O [Timosaponin BII] | 93.3% and 90.7% | 89.5 | 102 | 107 | 96 | 93.5 | 49.8 | 73.6 |
| CC(C)=CCC[C@](C)(O[C@@H]1O[C@H](CO)[C@@H](O)[C@H](O)[C@H]1O)[C@H]1CC[C@]2(C)[C@@H]1[C@H](O)C[C@@H]1[C@@]3(C)CC[C@H](O)C(C)(C)[C@@H]3[C@@H](O)C[C@]12C [Ginsenoside F1] | 107% and 106% | 102 | 105 | 97.8 | 109 | 104 | 105 | 106 |
| C#C[C@]1(O)CC[C@H]2[C@@H]3CCc4cc(O)ccc4[C@H]3CC[C@@]21C [Ethinyl Estradiol] | 71.9% and 69.8% | 65 | 70.1 | 70 | 82.4 | 98.8 | 79.3 | 79.7 |
| CC(C)[C@H](N)C(=O)OCCOCn1cnc2c(=O)nc(N)[nH]c21 [Valaciclovir HCl] | 100% and 99% | 102 | 101 | 111 | 101 | 101 | 98.7 | 112 |
| COc1cc2ncnc(Nc3cccc(Cl)c3F)c2cc1OC(=O)N1CCN(C)C[C@H]1C | 84.8% and 93.4% | 101 | 104 | 106 | 77.9 | 87.3 | 89.8 | 75.7 |
| CC(C)=CCC[C@](C)(O[C@@H]1O[C@H](CO[C@@H]2O[C@H](CO)[C@@H](O)[C@H](O)[C@H]2O)[C@@H](O)[C@H](O)[C@H]1O)[C@H]1CC[C@]2(C)[C@@H]1[C@H](O)C[C@@H]1[C@@]3(C)CC[C@H](O[C@@H]4O[C@H](CO)[C@@H](O)[C@H](O)[C@H]4O[C@@H]4O[C@H](CO)[C@@H](O)[C@H](O)[C@H]4O)C(C)(C)[C@@H]3CC[C@]12C [Ginsenoside Rb1] | 103% and 102% | 105 | 103 | 112 | 103 | 102 | 101 | 111 |
| O=C(Nc1nccs1)C(c1cc(F)ccc1O)N1Cc2ccccc2C1=O (configuration not stated) | 103% and 94.9% | 96.6 | 94.6 | 105 | 98 | 97.6 | 93.9 | 100 |
| CCC[C@H](Nc1nc(-c2ccc(NC(=O)NCC)c(OC)c2)ncc1C)c1cccnc1 | 10.5% and 35.4% | 31.9 | 7.27 | 10 | 1.24 | 1.12 | 0.85 | 2.78 |
| CN1CCN(S(=O)(=O)c2ccc(-c3cnc(N)c(C(=O)Nc4cccnc4)n3)cc2)CC1 | 72.1% and 61.7% | 73.6 | 76.7 | 114 | 40.6 | 42.1 | 30 | 63.3 |
| OCC1OC(OC2OC(CO)C(O)C(O)C2O)C(O)C(O)C1O [D-(+)-Trehalose Anhydrous] | 109% and 105% | 114 | 111 | 99.1 | 107 | 107 | 99.6 | 102 |

| Structure (SMILES) | cell viability (K562; SRSF2 genotype: SRSF2 P95H/wt) | cell viability (K562; SRSF2 genotype: SRSF2 wt/wt) [%] | cell viability (MARIMO; SRSF2 genotype: SRSF2 P95H/wt) [%] | cell viability (MARIMO; SRSF2 genotype: SRSF2 wt/wt) [%] | cell viability (MOLM14; SRSF2 genotype: SRSF2 P95H/wt) [%] | cell viability (MOLM14; SRSF2 genotype: SRSF2 wt/wt) [%] | cell viability (OCI-AML2; SRSF2 genotype: P95H/wt) [%] | cell viability (OCI-AML2; SRSF2 genotype: wt/wt) [%] |
| --- | --- | --- | --- | --- | --- | --- | --- | --- |
| NN1CC(=O)NC1=O [1-Aminohydantoin Hydrochloride] | 103% | 97.1 | 99.8 | 106 | 97.1 | 101 | 89.2 | 106 |
| CC(=O)Oc1cccc2ccccc12 [1-Naphthyl acetate] | 90.4% and 85.3% | 95.8 | 92.4 | 97.5 | 93.7 | 93.8 | 93.3 | 90.8 |
| C=CCc1ccc(OC(C)=O)c(OC)c1 [Eugenyl acetate] | 85.8% and 88% | 86 | 89.7 | 90.4 | 93.2 | 90.1 | 91.1 | 91.6 |
| Cc1ccc(Nc2nccc(N(C)c3ccc4c(C)n(C)nc4c3)n2)cc1S(N)(=O)=O [Pazopanib] | 84.1% and 94.1% | 85.8 | 96 | 104 | 69.4 | 83 | 73.8 | 71.2 |
| CC(O)c1ccc(S(=O)(=O)NC(=O)NC2CCCCC2)cc1 (configuration not stated) [Hydroxyhexamide] | 106% and 96% | 107 | 103 | 99 | 101 | 104 | 104 | 106 |
| COc1ccc(NC(=O)c2ccc(C(=N)N(C)C)cc2)c(C(=O)Nc2ccc(Cl)cn2)c1 [Betrixaban maleate] | 96.1% and 95.9% | 89.5 | 86.5 | 89.9 | 99.9 | 102 | 81.3 | 76.5 |
| C[C@@H]1CC[C@@]2(OC1)O[C@H]1C[C@H]3[C@@H]4CC=C5C[C@@H](O)C[C@@H](O)[C@]5(C)[C@H]4CC[C@]3(C)[C@H]1[C@@H]2C [Ruscogenin] | 96.3% and 102% | 98 | 98.9 | 103 | 103 | 110 | 89.2 | 94.3 |
| C[C@H]1O[C@@H](O[C@H]2CC[C@@]3(C)[C@@H](CC[C@]4(C)[C@@H]3C=C[C@]35OC[C@@]6(CCC(C)(C)C[C@H]63)[C@H](O)C[C@]54C)[C@]2(C)CO)[C@H](O)[C@@H](O[C@@H]2O[C@H](CO)[C@@H](O)[C@H](O)[C@H]2O)[C@H]1O [Saikosaponin D] | 6.69% and 0.65% | 0.4 | 14 | 3.54 | 0.86 | 0.86 | 10.2 | 12.9 |
| O=S(=O)(c1ccccc1)c1cnc2c(N3CCNCC3)cccc2c1 | 93.9% | 94.6 | 95 | 95 | 98.7 | 100 | 101 | 93.2 |
| COc1cc2c(cc1OC)[C@H]1[C@@H](C)c3ccc(OC)c(OC)c3CN1CC2 [Corydaline] | 84.4% and 88.8% | 86.6 | 83.2 | 82 | 89.4 | 90.9 | 73.8 | 79.1 |
| COc1cccc(CCc2ccccc2OCC(CN(C)C)OC(=O)CCC(=O)O)c1 (configuration not stated) [Sarpogrelate hydrochloride] | 90.3% and 96% | 92.4 | 84.3 | 89.3 | 88.1 | 102 | 96.9 | 100 |
| Cc1ccc(NS(=O)(=O)c2ccc3c(c2)C2C=CCC2C(c2ccc(C(=O)O)cc2)N3)cc1C (configuration not stated) | 108% and 98.9% | 110 | 102 | 101 | 106 | 104 | 103 | 117 |
| COc1cc2c(cc1O)CC[C@@H]1[C@@H]2CC[C@]2(C)[C@@H](O)CC[C@@H]12 [2-Methoxyestradiol] | 14% and 27.1% | 29.9 | 10.4 | 10.9 | 7.93 | 2.27 | 6.68 | 13.6 |
| O=C(Nc1ccccc1-c1cn2c(CN3CCNCC3)csc2n1)c1cnc2ccccc2n1 | 0.23% and 0.19% | 0.26 | 0.19 | 0.26 | 0.15 | 0.18 | 0.14 | 0.2 |
| CCc1ccc(-c2nc(CSCC(=O)NCCc3ccccc3)c(C)o2)cc1 | 89.7% and 94% | 94.9 | 84.1 | 99.9 | 87.5 | 96.8 | 74.5 | 91.2 |
| C[n+]1c2n(c(=O)c3ccccc31)CCc1c-2[nH]c2ccccc12 [Dehydroevodiamine] | 93.1% and 93.3% | 91.5 | 88.7 | 88.2 | 94.8 | 98.2 | 97.2 | 87.5 |
| CC(=O)Oc1ccc2c(c1)Oc1cc(OC(C)=O)ccc1C21OC(=O)c2cc(C(=O)ON3C(=O)CCC3=O)ccc21.CC(=O)Oc1ccc2c(c1)Oc1cc(OC(C)=O)ccc1C21OC(=O)c2ccc(C(=O)ON3C(=O)CCC3=O)cc21 | 90.8% and 93.8% | 99.6 | 98.1 | 77.4 | 92.8 | 63.6 | 75.5 | 77.9 |

— the supplement of paper PMC10981050
